Hits are enriched below; roughly 3% of the tested compounds scored in any of these assays.
Tb PYK inh: qHTS of Trypanosoma Brucei Inhibitors; 410,000 compounds, 0.12% hits; TbPYK enzyme, Kinase-Glo Plus ATP luminescence, 45 min; Potency, µM (top dose mostly 76.8 µM), inactives show top-dose activity, negative = inhibition, actives largely listed as inhibitors; pyruvate kinase (Trypanosoma brucei), Q57TT1; further: nearly all actives have a fitted effect of over 50% in size
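TbPYK + substrate in 50 mM TEA pH 7.2, 100 mM KCl, 10 mM MgCl2, 0.05% BSA, 0.01% Tween-20; cpd pinned; ADP 130 uM final; 45 min RT; Kinase-Glo Plus 10 min; luminescence endpoint.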
RE007 growth inh: qHTS Assay for Inhibitors of the HIV-1 protein Vpr | S. pombe RE007 Vpr strain, BacTiter-Glo ATP luminescence, 24 h | Potency, µM (highest dose often 92.2 µM), inactives show at the highest dose activity change, negative = less growth, usual class: inhibitors | 360,000 compounds, 0.21% hits | AID 651644, 2012; active means well fitted falling curve with a large enough effect; inconclusive means small, poorly fitted or top-dose-only effect; inactive means no such curve, though single readings can be large or run the other way; further: nearly all actives have a fitted effect of over 50% in size
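Fission yeast RE007 carrying one integrated HIV-1 vpr copy, seeded at OD 0.01 in PMG+AL medium with 23 nL pinned compound. Grown 24 h at 30 degrees; viability read by BacTiter-Glo luminescence after 5 min.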
LmPK inhibitor: qHTS Assay for Inhibitors of Leishmania Mexicana Pyruvate Kinase (LmPK); 290,000 compounds, 0.37% hits; Potency, µM (titrated, usually from 57.5 µM), for inactives: top-dose activity change, negative = inhibition, actives largely listed as inhibitors; AID 1721, 2009; purified LmPK, Kinase-Glo ATP luminescence, 1 h; Q27686
Target sequence (Q27686 whole entry, looked up): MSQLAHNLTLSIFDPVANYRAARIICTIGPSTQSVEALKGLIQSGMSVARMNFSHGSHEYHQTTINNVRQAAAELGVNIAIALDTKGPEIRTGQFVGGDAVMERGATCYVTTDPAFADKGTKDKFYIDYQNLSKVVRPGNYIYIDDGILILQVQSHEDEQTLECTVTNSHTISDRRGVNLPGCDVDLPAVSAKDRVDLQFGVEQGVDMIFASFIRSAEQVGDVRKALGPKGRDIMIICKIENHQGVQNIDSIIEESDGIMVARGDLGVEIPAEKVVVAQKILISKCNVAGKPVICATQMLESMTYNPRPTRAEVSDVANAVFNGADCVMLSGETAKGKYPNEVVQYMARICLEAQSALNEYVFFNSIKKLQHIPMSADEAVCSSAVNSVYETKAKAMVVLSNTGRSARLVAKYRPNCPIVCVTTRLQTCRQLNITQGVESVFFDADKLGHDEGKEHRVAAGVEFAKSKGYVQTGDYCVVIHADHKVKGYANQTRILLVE
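Screened at intermediate enzyme activity to detect both inhibitors and activators: LmPK at 0.1 nM, with a 0.5 nM enzyme column as activation reference. PEP 0.5 mM, ADP 0.1 mM; ATP detected by luminescence after 1 h.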
Sm TGR block: qHTS Assay for the Inhibitors of Schistosoma Mansoni Peroxiredoxins | Potency, µM (titrated, usually from 114 µM), without a hit: at the top dose activity change, negative = inhibition, most hits filed as inhibitors | Schistosoma mansoni thioredoxin glutathione reductase (TGR), Q962Y6 | 360,000 compounds, 3% hits | purified TGR, DTNB reduction, TNB absorbance 405 nm; further: nearly all actives have a fitted effect of over 60% in size
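First, TGR (20 nM dispensed) and NADPH were mixed with compound. Second, a 15 min room-temperature incubation followed. Third, further NADPH and then DTNB were added to start the reaction. Finally, TNB absorbance was monitored kinetically.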
* marks the source's active call; other numbers are inactive results; ? = inconclusive; . = no result given; [ ] = another dose, or the depositor's remark. Unless noted, the call rests on the fitted dose curve; in most records, active means well fitted curve in the direction sought with a large enough effect; inconclusive means small, poorly fitted or top-dose-only effect, or another doubt; inactive means no such curve, though single readings can be large; an effect the other way counts as inactive or inconclusive. On the % scale 0 is the no-effect control and ±100 the full control effect; potency means the concentration at half of the fitted maximal effect.

SMILES	Tb PYK inh	RE007 growth inh	LmPK inhibitor	Sm TGR block
COc1cccc(NC(=O)CSc2nc(-c3ccccc3Cl)nc3c2Cc2c(CO)cnc(C)c2O3)c1	-1%	.	.	?
O=C(/C=C/c1ccc(F)cc1)N1CCN(c2ncccn2)CC1	2%	9%	0%	2%
COc1cc2cc(CN(Cc3nnnn3Cc3ccco3)C3CCCCC3)c(=O)[nH]c2cc1OC	2%	20%	16%	13µM*
CC(C)Nc1nc(NC(C)C)nc(N(C#N)C(C)C(=O)N(C)C)n1 (configuration not stated)	.	.	4%	40µM*
Nc1c(NCCN2CCCCC2)c2ccccc2oc1=O	5%	7%	-3%	28µM*
COc1ccc(NC(=O)C(=O)NCC(c2cccnc2)N2CCc3ccccc3C2)cc1 (configuration not stated)	1%	.	.	-2%
Cc1cccc(C(=O)NC2=NC(c3ccc(Cl)cc3)CC(=O)N2)c1 (configuration not stated)	-8%	.	.	-1%
COc1ccc(C2=C(Nc3ccc(Br)c(C)c3)c3ccccc3C2=O)cc1	0%	.	.	-6%
Cc1cccc(OCC(=O)O/N=C(\N)c2ccncc2)c1	-1%	3%	1%	-7%
CCCNC(=O)c1cccc(S(=O)(=O)N2CC3(C)CC2CC(C)(C)C3)c1 (configuration not stated)	-7%	29%	.	-20%
Cc1ccc(C2Nc3ccccc3-n3c(-c4ccccc4)c4c(=O)n(C)c(=O)n(C)c4c32)o1 (configuration not stated)	2%	.	.	-34%
O=C(c1cnn2c(C(F)(F)F)cc(-c3ccco3)nc12)N1CCc2ccccc2C1	-1%	15%	1%	13µM*
Cn1c(=O)c2c(c3ccccc31)OC(=O)CC2c1cccc(F)c1 (configuration not stated)	3%	.	.	-4%
CCCCc1nc2c(c3c1C[C@H](C)OC3)CN(C(=O)N[C@@H](C)c1ccccc1)CC2	.	.	-2%[11.5 µM]	.
CNc1ccc(Br)cc(C(=O)/C=C/c2ccc3c(c2)OCO3)c1=O	-17%	-22%	0%	2.8µM*
Cc1ccc(-n2cc(CNCCN3CCOC3=O)c(-c3cccc(C)c3)n2)cc1	10%	-5%	0%	22µM*
CCCC(=O)Nc1ccc(-c2csc(NNC(C)=O)n2)cc1	-7%	18%	1%	25µM*
CC(=NNC(=O)c1ccncc1)c1ccccc1Cl	5%	-1%	.	.
CC(=O)NN1C(=O)/C(=C\c2ccccc2)SC1=S	6%	.	0%	10%
O=C(CCl)NCc1c(Cl)cccc1-n1cccc1	11%	10%	1%	32µM*
COc1ccc(N2CCN(C3CC(=O)N(Cc4ccc(N5CCCC5=O)cc4)C3=O)CC2)cc1 (configuration not stated)	3%	-21%	-3%	0%
C/C(=C\c1ccc2c(c1)OCO2)C1Nc2cccc3cccc(c23)N1	-10%	.	.	20µM*
COc1ccc(-c2cc(C(F)(F)F)nc(SCCC(=O)Nc3cc(C)ccc3O)n2)cc1	0%	.	.	7%
CCCCOCCOc1nc(-c2ccc(C(=O)O)c(F)c2)sc1C	0%	.	.	.
COc1ccc(C(=O)C(CCCCC(CN(C)C)C(=O)c2ccc(OC)cc2)CN(C)C)cc1 (configuration not stated)	5%	4%	-4%	-38%
SMILES	Tb PYK inh	RE007 growth inh	LmPK inhibitor	Sm TGR block
C[C@H]1Cc2c(-c3ccccc3)nc3c(c2CO1)CN(C(=O)c1cc(I)ccc1F)CC3	.	.	-3%[11.5 µM]	.
C/C(=N\NC(=O)c1ccccc1NC(=O)c1ccc(Cl)cc1)c1ccncc1	?	4µM*	?	-4%
O=C(OCc1nnc(-c2ccc([N+](=O)[O-])cc2)o1)C1CC(=O)N(CCc2ccccc2)C1 (configuration not stated)	-16%	3%	.	89µM*
CSc1nnc(C)c(=O)n1COC(=O)/C=C/c1ccccc1	-5%	22%	3%	?
Cn1c(=O)c2[nH]c(C3CCC3)nc2n(C)c1=O	-1%	0%	.	.
CCC1=C/C(=C/c2sc3ccccc3[n+]2CC)CC(C)(C)C1	?	-12%	6%	1.8µM*
O=C(CSc1nc2[nH]ncc2c(=O)n1-c1ccccc1Br)NCc1ccco1	-13%	8%	1%	22µM*
CC1(C)C2CC[C@]1(C)[C@@H](O)C2	2%	.	.	.
O=C(NCC1CC1)c1ccc2c3n(nc2c1)-c1ccccc1CO3	?	-22%	14µM*	10%
COc1ccc(CNc2nc(-c3ccco3)nn2C(=O)c2ccccc2Cl)cc1	-2%	.	.	5%
Cc1sc(NC(=S)NC(=O)c2ccco2)c(C#N)c1C	6%	8%	-1%	4µM*
O=C1/C(=C/c2ccncc2)SC(=S)N1Nc1ccccc1	-14%	26%	-13%	3.2µM*
CC1(C)Cc2c(sc3c2C(=O)NC(c2cccnc2)N3)CO1 (configuration not stated)	-12%	11%	2%	-33%
CCCCOc1ccc(-c2cc(C(=O)NNC(=S)NCC)c3ccccc3n2)cc1	-10%	63µM*	-26%	6%
CCOc1ccc(C(NC(=O)/C=C/c2ccco2)c2ccc(OC)c(OC)c2)cc1 (configuration not stated)	-18%	-9%	5%	45µM*
CCS(=O)(=O)N1N=C(c2cccc(NS(C)(=O)=O)c2)CC1c1ccccc1 (configuration not stated)	-6%	-13%	-1%[11.5 µM]	-23%
Clc1ccc(-c2cn3ncsc3n2)cc1	-4%	.	.	-2%
Cc1occc1-c1nnc(SCC(=O)N2CCCc3ccccc32)n1Cc1ccco1	7%	8%	0%	40µM*
CCCn1nnc(NC(=O)/C=C/c2ccco2)n1	-4%	-1%	-1%	5.6µM*
COC(=O)c1ccc(OC(=O)/C=C/c2ccco2)cc1	-5%	0%	-11%	-21%
O=C(CCS(=O)(=O)c1nc(-c2cccs2)cc(C(F)(F)F)n1)Nc1ccc(Br)cc1	-4%	.	.	?
O=C(NCc1ccco1)c1cc(-c2ccccc2)nc2ccccc12	-4%	-1%	3%	31%
O=C(N/N=C/c1cccs1)c1n[nH]c2c1CCCC2	-21%	-9%	14µM*	15%
c1ccc(CN(Cc2ccco2)C(c2ccncc2)c2nnnn2C2CCCC2)cc1 (configuration not stated)	-20%	-16%	1%	22µM*
O=C1COc2ccc(N3C(=O)C=CC3=O)cc2N1	.	.	2%	0.4µM*
COC(=O)c1ccc(CSc2nc(C)nc3sc(C)c(C)c23)o1	2%	6%	1%	100µM*
CCOC(=O)CNc1ccc2c(c1)OCO2	-21%	-5%	-13%	50µM*

Screening results deposited in PubChem by National Center for Advancing Translational Sciences (NCATS).
